About 79,000 compounds went through this panel and 15% of them were active in at least one assay; those are over-represented in the sample as a whole. Active and inactive are the calls of the source. No stated cut-off is given here; in the data, active means growth inhibition above about 70%; inactive means the rest.
Tests used:
[1] = NCI Yeast Anticancer Drug Screen. Data for the rad50 strain (AID 155);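 further: 0% = growth of vehicle-only cultures of the same strain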; details: S. cerevisiae rad50 strain growth inhibition; at 50.0 µM; active compounds read high
Procedure, shortened: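 A DNA repair-deficient yeast mutant serves as the test organism; compound-induced growth inhibition is calculated against vehicle-treated cells.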

[2] = NCI Yeast Anticancer Drug Screen. Data for the mec2-1 strain (AID 157); details: S. cerevisiae mec2-1 strain, at 50.0 µM, active compounds read high
Procedure, shortened: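 Growth inhibition is read against vehicle-treated controls after compound exposure of the mec2-1 yeast strain, which is defective in DNA damage repair or cell cycle control.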

[3] = NCI Yeast Anticancer Drug Screen. Data for the sgs1 mgt1 strain (AID 161);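 further: 0% = growth of cultures given vehicle only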; details: S. cerevisiae sgs1 mgt1 strain, at 50.0 µM, active compounds read high
Procedure, shortened: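 This yeast growth screen uses a strain with defined DNA-repair lesions; compound-treated growth is compared with vehicle-treated growth.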

[4] = NCI Yeast Anticancer Drug Screen. Data for the cln2 rad14 strain (AID 165);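 further: 0% = growth equal to vehicle treated cultures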; details: S. cerevisiae cln2 rad14 strain, at 50.0 µM, active compounds read high
Procedure, shortened: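 Growth inhibition, relative to vehicle-treated controls, is the read-out. The test organism is a yeast strain with defined genetic alterations, cln2 rad14.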

[5] = NCI Yeast Anticancer Drug Screen. Data for the bub3 strain (AID 167); details: S. cerevisiae bub3 mutant strain, at 50.0 µM, active compounds read high
Procedure, shortened: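 Inhibition values come from growth of compound-treated mutant yeast normalised to vehicle-treated controls.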

[6] = NCI Yeast Anticancer Drug Screen. Data for the mlh1 rad18 strain (AID 175); details: S. cerevisiae mlh1 rad18 strain growth inhibition; at 50.0 µM; active compounds read high
Procedure, shortened: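 Cells of a genetically altered yeast strain, deficient in DNA damage repair, were treated with compound. Their growth was then compared with that of vehicle-treated cultures to give inhibition.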

Measured: growth inhibition

O=c1oc2ccccc2cc1-n1nnc2ccccc21
inactive: [1] -2.65% | [2] 11.1% | [3] 18.9% | [4] 2% | [5] 16.1% | [6] 21%

Cc1c([N+](=O)[O-])cc(C(C)(C)C)c(OC(=O)Nc2ccc(Cl)cc2)c1[N+](=O)[O-]
inactive: [1] 41.4% | [2] 63.7% | [3] 65.7% | [4] 52.2% | [5] 27.6% | [6] 69%

O=C(S)C(=O)Cc1cn[nH]n1
inactive: [1] -3.95% | [2] -1.9% | [3] -4.5% | [4] 6.15% | [5] -7.25% | [6] -26.8%

COCN1COCN(C)C1=O
inactive: [1] 8.5% | [2] 7.3% | [3] -1.55% | [4] 11.6% | [5] 23.9% | [6] 9.1%

O=C(O)c1ccccc1C(=O)OC1CC2C=CC1C21CC1 (stereo not drawn)
inactive: [1] -12.2% | [2] -13.2% | [3] -15.3% | [4] -1.9% | [5] -6.2% | [6] -9.75%

Cc1onc(-c2c(F)cccc2Cl)c1C(=O)OCc1c(F)cccc1Cl
inactive: [1] 6.8% | [2] -2.15% | [3] 20.9% | [4] 11.5% | [5] 25.1% | [6] 24.5%

O=c1/c(=C/c2ccccc2O)sc2nc3ccccc3n12
inactive: [1] 9.65% | [2] -42.2% | [3] 18.9% | [4] 15% | [5] 10.4% | [6] 20.9%

C/C(=N\n1c(-c2ccccc2)nc2ccccc2c1=O)c1ccc(C)cc1
inactive: [1] 5.25% | [2] 7.8% | [3] -2.7% | [4] 1.5% | [5] 4.95% | [6] -1.75%

COc1ccc(-c2cc(=O)c3cc(C)c(C)c(C#N)c3o2)cc1
inactive: [1] -25.9% | [2] -29.6% | [3] -35.8% | [4] -17.5% | [5] -29.9% | [6] -37.5%

CCO/C=C1/N=C(c2ccc(OC)c(OC)c2)OC1=O
inactive: [1] -6.3% | [2] 5.6% | [3] 18.6% | [4] -67.8% | [5] -7.2% | [6] 12.2%

CC(=O)OC(OC(C)=O)c1cccc2ccccc12
inactive: [1] 3.05% | [2] -9.3% | [3] -5.8% | [4] -15.9% | [5] 16.9% | [6] -3.9%

C=C(C)C(=O)OCCCCC
inactive: [1] 8.7% | [2] 5.15% | [3] 4.45% | [4] 6.65% | [5] -3.55% | [6] 2.95%

CC(C)(C)OC(=O)N1CC(C)(C)N2C(=O)C3(CCCO3)C12 (stereo not drawn)
inactive: [1] -4.3% | [2] -9.85% | [3] -7.15% | [4] -0.4% | [5] -16.6% | [6] 5.65%

CC(C)(C)OC(=O)Cn1ncn(NC(=O)Cc2ccccc2)c1=O
inactive: [1] -20.5% | [2] -24.5% | [3] -21.4% | [4] -56.2% | [5] -38.2% | [6] -0.1%

CC1C(=O)C2C1CS2(=O)=O (stereo not drawn)
inactive: [1] -0.9% | [2] 0.65% | [3] 5% | [4] -59.1% | [5] 13% | [6] -5.45%

O=[N+]([O-])c1cccc(C2=NON(c3ncccn3)C3N=CC=CN23)c1 (stereo not drawn)
inactive: [1] 11.9% | [2] -17.7% | [3] 14.3% | [4] -4.9% | [5] -9.65% | [6] 26.1%

Cc1ccc(Cc2ccc(CCc3ccc(Cc4ccc(C)cc4)cc3)cc2)cc1
inactive: [1] 10.2% | [2] 7.15% | [3] 18.6% | [4] 32.4% | [5] 12.2% | [6] 11.5%

CN(Cc1ccccc1)c1ccc(C(=O)O)cc1
inactive: [1] -2.65% | [2] 2.3% | [3] -5.55% | [4] -19% | [5] -23.6% | [6] 7%

O=C(Nc1ccc2ccccc2c1)c1ccc(Cl)c(Cl)c1
inactive: [1] -5% | [2] 29.6% | [3] 24.9% | [4] -6.8% | [5] 18.9% | [6] 27.4%

Oc1ccc(Cl)cc1/C=N\NC(=S)Nc1ccc2cn[nH]c2c1
inactive: [1] -2.7% | [2] 10.1% | [3] 13.9% | [4] -39.4% | [5] 20.8% | [6] 11.3%

[O-]/[N+]1=[N+](\[O-])c2ccccc2CCCc2ccccc21
inactive: [1] -7.35% | [2] -7.3% | [3] -2.6% | [4] -34.1% | [5] -12.8% | [6] -7.1%

CCCCN(C(=O)N(CC)CC)[Si](C)(C)C
inactive: [1] -17.6% | [2] -41.7% | [3] -12.4% | [4] 14% | [5] -14.7% | [6] -25.3%

CC(O)(C(=O)O)c1ccccc1O (stereo not drawn)
inactive: [1] -1.1% | [2] 1.7% | [3] 2.05% | [4] 3.3% | [5] 6.1% | [6] 6.75%

O=C(O)c1ccc(C(=O)c2ccc(Cl)cc2)cc1
inactive: [1] 31.9% | [2] 44.5% | [3] 42.4% | [4] -6.35% | [5] 13.6% | [6] 34.6%

C/C(CCC1CCCCC1)=N/Nc1ccc([N+](=O)[O-])cc1[N+](=O)[O-]
inactive: [1] 24% | [2] 8.9% | [3] 22.8% | [4] 16.5% | [5] 6.95% | [6] 5.55%

C/C=C/C(=O)OCCc1ccccc1
inactive: [1] 21.8% | [2] 3.4% | [3] 3.75% | [4] -5.5% | [5] 12.8% | [6] 27.5%

CN(C)CCSC(=Nc1ccccc1)N1CCCCC1
inactive: [1] -32.8% | [2] 1.7% | [3] -9.5% | [4] 30.9% | [5] 8.15% | [6] -9.6%

Clc1ccccc1C1Nc2ccccc2S1 (stereo not drawn)
inactive: [1] 39.7% | [2] 17.6% | [3] 48.2% | [4] -7.75% | [5] 13.3% | [6] 38.2%

CCOC(=O)/C(C(C)=O)=C1\C(=O)c2ccccc2-c2ccccc21
inactive: [1] 21.6% | [2] 3.5% | [3] 2.8% | [4] -19.2% | [5] 12.9% | [6] 12.5%

Cc1ccc2c(=O)[nH]cnc2c1
inactive: [1] -10.4% | [2] -23.2% | [3] 4.45% | [4] -7.6% | [5] 2% | [6] -2.15%

N/C(=N\N=C\C1CC2C=CC1C2)NO (stereo not drawn)
inactive: [1] 5.3% | [2] -11.4% | [3] -9.8% | [4] -0.05% | [5] -16.6% | [6] -4.55%

CCN(CC)C(=O)NCCCCCCNC(=O)N(CC)CC
inactive: [1] -20.2% | [2] -36.8% | [3] -27.8% | [4] -20% | [5] -29.2% | [6] -23.6%

CC(=O)OCC1OC(OCC(OC(C)=O)C(OC(C)=O)C(OC(C)=O)c2cnn(-c3ccccc3)n2)C(OC(C)=O)C(OC(C)=O)C1OC(C)=O (stereo not drawn)
inactive: [1] 1.35% | [2] 0.2% | [3] 2.65% | [4] -15.2% | [5] 12.4% | [6] 6.5%

CCCC#CCN(CCCC)CCCC
inactive: [1] -8.95% | [2] 0.15% | [3] -3.8% | [4] -7.9% | [5] 58% | [6] -20.1%

CCc1n[nH]c(=S)n1/N=C/c1ccc(-c2ccc([N+](=O)[O-])cc2)o1
inactive: [1] 14.6% | [2] -17.6% | [3] -14% | [4] 9.85% | [5] -14.1% | [6] 10.3%

Clc1cc(Cl)nc(Cl)n1
inactive: [1] 2.4% | [2] -7.1% | [3] -4.95% | [4] 21.1% | [5] 4.6% | [6] -1.65%

OCCN(c1ccccc1)c1nc(N(CCO)c2ccccc2)nc(N(CCO)c2ccccc2)n1
inactive: [1] 2.7% | [2] 8.8% | [3] 32.5% | [4] 7.75% | [5] 29.9% | [6] 1.7%

COC(=O)c1ccc(OC(=O)Nc2ccc(SC)cc2)cc1
inactive: [1] 3.2% | [2] 40.5% | [3] 25.4% | [4] -3.4% | [5] 34.2% | [6] 11.7%

Source: PubChem BioAssay (NCI)
